Molecules are shown by their SMILES. In all, about 48,000 compounds went through this assay and about 13,000 (27%) showed an effect of 50% or more. Some of the results follow.

The text below walks through data of ChEMBL document CHEMBL3988442, “University of Dundee, Small-Polar-MMV Screening Library” (2021).

This experiment relates to Wolbachia pipientis. Briefly: Anti-Wolbachia Cell-Based Screen. In kind it is functional. To be noted: 5 µM. Also on record: scale not given: in the data most compounds retested in dose-response had high values.
`COc1cccc(C2C3=C(COC3=O)Nc3[nH]nc(C)c32)c1OC` (stereo not drawn): the “Percent Effect” value was 3.331%.
In the case of `CCOCc1ccccc1NC(=O)NC1CCN(C2CCCC2)C1` (stereo not drawn), the “Percent Effect” value was -8.399%.
Turning to `CC(C)N1CCc2c(C(=O)N3CCOCC3)nn(C)c2C1.O=C(O)C(F)(F)F`, the “Percent Effect” value is given as 113.7%.
Take `COCCNC(=O)C1CN(Cc2cccnc2)Cc2ccnn2C1.O=C(O)C(F)(F)F.O=C(O)C(F)(F)F.O=C(O)C(F)(F)F` (stereo not drawn): the “Percent Effect” value is reported as 1.319%.
The same measure for `COc1ccc(OCCCN(C)C(=O)C2CCCN2C(N)=O)cc1` (stereo not drawn): -3.357%.
Regarding `COc1nc2c(cc1C(=O)NCCc1nc3c(s1)CCC3)CCC2`, the “Percent Effect” value was determined as -9.23%.
As for `Cc1cc(C)c(CNC(=O)NCCCNc2ccccn2)c(=O)[nH]1`, the figure is 5.95%; as for `CN(Cc1cccs1)C(=O)CN(C)C1CCc2ccccc21` (stereo not drawn), 8.524%.
For the compound `N#Cc1ccc(N2CCC3(CC2)CC(Oc2cccnc2)CO3)cc1.O=C(O)C(F)(F)F` (stereo not drawn), the “Percent Effect” value is on record as 18.7%.
As for `O=C1NCCCCC1SCc1coc(-c2ccc(F)cc2)n1` (stereo not drawn), the figure is -0.7587%; as for `Cc1cc(NCc2cc3n(n2)CCCN(C(=O)C2CCC2)C3)ncn1`, 87.84%.
As for `CC(C)CNC1(Cc2cc(-c3ccccc3)on2)COC1`, the figure is -15.39%; as for `CC(=O)N1Cc2ccccc2OC2(CCN(C(=O)C3CCOC3)CC2)C1` (stereo not drawn), 188.7%.
For `COCCC(=O)N1CCC(c2cncc(Oc3cccnc3)n2)CC1`, the “Percent Effect” value is recorded as 116.7%.
The same measure for `COc1cccc(N2Cc3nc(=O)[nH]n3C2=O)c1`: -15.51%.
For the compound `CO[C@@H]1CCC[C@@H](NC(=O)C(C)(C)c2cccc(F)c2)[C@H]1O`, the “Percent Effect” value turned out to be 116.6%.
As for `Cc1c(NC(=O)C(C)N(C)C)c(=O)n(-c2ccccc2)n1C` (stereo not drawn), the figure is 117.4%; as for `CCCc1n[nH]c(C2CN(CCCOc3ccccc3)CCO2)n1` (stereo not drawn), -4.502%; as for `COCCCC1(C(=O)O)CCCN(Cc2cc3c(cc2C)OCCO3)C1` (stereo not drawn), -2.058%.
With `Cc1cccc(C(=O)NCc2ccc(S(N)(=O)=O)cc2)n1`, the “Percent Effect” value was -0.8879%.
As for `CCc1nccn1C1CCCN(C(=O)Cc2cn3ccsc3n2)C1` (stereo not drawn), the figure is 106.2%; as for `Cc1oncc1C(=O)N1CCCc2c(C#N)nn(C)c2C1`, 10.9%.
As for `O=C(Nc1cc(-c2ccccc2)on1)N1CCN(CCO)CC1`, the figure is -8.087%; as for `CS(=O)(=O)N1CCC2(CC1)CN(CC1CC1)CC21CCNC1=O.O=C(O)C(F)(F)F` (stereo not drawn), -40.94%; as for `N#Cc1ccc(CNc2ncc(C#N)cc2Cl)cc1`, 12.93%.
The same measure for `CN(CCCNC(=O)c1ccccc1OCC(N)=O)CC(F)(F)F`: 8.203%.
For the compound `CC(NC(=O)Nc1ccccc1CN1CCOCC1)c1nnc(N)s1` (stereo not drawn), the “Percent Effect” value was 1.041%.
As for `Cc1cccnc1NC(=O)NC(C)Cn1cccn1` (stereo not drawn), the figure is 2.456%.
For `CC(=O)N1CCNCC1c1cccc(C(=O)N(C)C)c1` (stereo not drawn), the “Percent Effect” value stood at -10.2%.
The same measure for `NC(=O)NCC(=O)N1CCC2(CC1)c1ccccc1CC2O` (stereo not drawn): -7.297%.
As for `COCC1c2c(cnn2CC2CC2)CCN1Cc1nccs1.O=C(O)C(F)(F)F.O=C(O)C(F)(F)F` (stereo not drawn), the figure is -17.24%; as for `O=C1NC2(CCN(C/C=C/c3ccccc3)CC2)CC1c1ccccc1` (stereo not drawn), 1.619%; as for `COc1ccc(CCn2ccnc2-c2cc3n(n2)CCCNC3)cc1`, -17.25%.
Consider `CC(C)COc1cncc(NC(CO)c2ccco2)n1` (stereo not drawn), for which the “Percent Effect” value was -5.064%.
As for `Cc1cccc(C(C(=O)NCCCc2ccncc2)N(C)C)c1` (stereo not drawn), the figure is -9.46%; as for `Cc1cc(-c2nccs2)nc(C2CCN(Cc3cccs3)CC2)n1`, 113.5%; as for `O=C(N1CCCO1)[C@@]12CCO[C@@H]1CCN(Cc1ccc(F)cc1)C2.O=C(O)C(F)(F)F`, 99.96%.
As to `C1CC(NCc2nnc(C3CC3)o2)CN(Cc2noc(C3CC3)n2)C1` (stereo not drawn), the “Percent Effect” value is 132.9%.
As for `Cc1nc[nH]c1CN1CCN(C(=O)CCC(F)(F)F)[C@H]2CS(=O)(=O)C[C@H]21`, the figure is 0%; as for `O=C(NCc1cccnc1)C1=NOC2(CCN(S(=O)(=O)C3CC3)C2)C1` (stereo not drawn), -5.335%; as for `Cc1n[nH]c(C)c1CNC(=O)N(Cc1ccccc1)CC(C)(C)O`, -20.3%.
As for `O=C(NC1CCCN(c2ccccc2Cl)C1)c1c[nH]nn1` (stereo not drawn), the figure is 87%; as for `Cc1ccc2c(-c3nc4c([nH]3)CCNC4C(=O)O)cccc2n1` (stereo not drawn), 0.6964%.
As for `Cc1cc(C)c2c(c1)C(NC(=O)CSCC(N)=O)CCO2` (stereo not drawn), the figure is -11.46%; as for `Cc1ocnc1C(=O)N(C)[C@@H]1CCC[C@@H](N2CCCC2)[C@@H]1O`, 115.9%; as for `Cc1ccc(CNC(=O)C2CCCCN2C(=O)OC(C)(C)C)cn1` (stereo not drawn), 1.092%.
Consider `CN(C)CC(=O)N1CCCC1c1ccccn1` (stereo not drawn), for which the “Percent Effect” value is reported as 98.84%.
As for `Cc1nccn1-c1cc(CNC(=O)c2ccnc(N(C)C)c2)ccn1`, the figure is 25.84%; as for `Cc1cc(NC(=O)N2CCN(C)CC2C)n(C(C)(C)C)n1` (stereo not drawn), -1.035%.
The same measure for `COc1cccc(F)c1-c1nc2c([nH]1)c(C1CC1)nn2C`: 3.42%; for `CC(C)N(CC1CCCN(CC(N)=O)C1)C(=O)OC(C)(C)C` (stereo not drawn): 12.71%.
The same measure for `Cc1cccc(C2CCCN2C(=O)CCS(C)(=O)=O)c1C` (stereo not drawn): -5.02%; for `Cc1ncsc1CN1CCn2c(COCC3CC3)cnc2C1C.O=C(O)C(F)(F)F` (stereo not drawn): 6.232%.
For `Cc1cccc(C2CCCN(C(=O)C3CCN(CC(N)=O)CC3)C2)c1` (stereo not drawn), the “Percent Effect” value is -11.42%.
The same measure for `Cc1nnc(CNC(=O)CC2CCc3ccccc32)o1` (stereo not drawn): 1.636%; for `COCCn1ccc(NC(=O)Nc2ccc(C)cc2)n1`: 3.618%; for `CCc1ccc(C(=O)NC2CCCN(c3ccn(C)n3)C2=O)o1` (stereo not drawn): -13.64%.
With `Cc1cc(CN(C)C(=O)C(c2cccnc2)N2CCOCC2)n[nH]1` (stereo not drawn), the “Percent Effect” value was -3.091%.
The same measure for `Cc1cc(C2CCCN(CCCS(C)(=O)=O)C2)n[nH]1` (stereo not drawn): 81.87%; for `CSCC[C@H](N)C(=O)NCc1cc2n(n1)CCCN(C1CCCCC1)C2`: -4.094%.
As to `CC1(c2[nH]ncc2C(N)=O)CCN(c2ncccn2)CC1`, the “Percent Effect” value was found to be 105.4%.
For `CCc1nc(C2CCCN2C(=O)c2ccoc2C)no1` (stereo not drawn), the “Percent Effect” value is -2.017%.
`Cc1csc(-c2cccc(NC(=O)NCC(C)(C)C(N)=O)c2)n1`: the “Percent Effect” value is given as 1.71%.
On to `CNC(=O)[C@H]1C[C@@H]2CN(Cc3csc(C)n3)C[C@@H]2N1S(C)(=O)=O.O=C(O)C(F)(F)F`, for which the “Percent Effect” value was found to be 110%.
Turning to `CCn1nc(-c2ccccc2F)ccc1=O`, the “Percent Effect” value is recorded as 11.86%.
As for `Cc1nn(C)cc1C(=O)NC(CC(C)C)C(=O)Nc1cc[nH]n1` (stereo not drawn), the figure is 1.449%; as for `CCCC(=O)N1CCCCC1c1nc(N(C)C)ncc1-c1cc(C)no1` (stereo not drawn), 132.6%.
As for `CN(C)CC1(O)CCCN(c2nc(-c3ccccc3)no2)CC1` (stereo not drawn), the figure is -0.08727%; as for `CSCCC(Nc1nc(C)cc(C)n1)C(=O)NC(C)(C)CO` (stereo not drawn), 99.02%.
As for `Cn1ccnc1CN(CCO)C(=O)c1cnc2ccccc2c1`, the figure is -19.73%; as for `COc1ccccc1-c1cc(C(=O)N2CCCC2)c2cnn(C)c2n1`, 117.8%; as for `Cc1ccoc1C(=O)NCC(Cc1ccc(F)cc1)C(N)=O` (stereo not drawn), 7.737%.
Regarding `CCN1CCC2(CC1)C(=O)N(c1ccc(C)nc1)CCN2CC(C)C.O=C(O)C(F)(F)F`, the “Percent Effect” value was determined as -13.38%.
As for `CCc1nc(CN2CCCN(C(=O)c3cccn3C)CC2)cs1`, the “Percent Effect” value is given as -9.878%.
The same measure for `CN(Cc1cccnc1N)Cc1cccc2ncccc12`: 108.3%; for `CCc1n[nH]c(C2CN(C(=O)c3cnn(CC)c3)CCO2)n1` (stereo not drawn): 143.5%.
Regarding `CCN(CC)CCn1cc(NC(=O)Nc2ccccc2OC)cn1`, the “Percent Effect” value is reported as 2.741%.
The same measure for `O=C(Cc1ccccn1)N1C[C@@H](Oc2cccnc2)[C@H]2OCCC[C@H]21`: 93.72%; for `CCN(C(=O)CN(CC(N)=O)C(C)C)C1=CCCC1`: 4.298%; for `Cc1nc2c(c(=O)n1C)CN(C(=O)C1CCCN(C3CCCC3)C1)C2` (stereo not drawn): -4.359%.
`CCc1nnc(CN2CCc3[nH]c(-c4ccc(OC)cc4)nc3C2)o1`: the “Percent Effect” value is listed as -0.2672%.
As for `COC(=O)c1ccc2c(-c3ccnc(NCCO)n3)c[nH]c2c1`, the figure is 85.03%.
The same measure for `Cc1cc(C2CCCN2C(=O)CN2C(=O)OC(C)(C)C2=O)on1` (stereo not drawn): 91.01%; for `Cc1noc(C)c1-c1cccc(C2CN(S(=O)(=O)N(C)C)CCO2)n1` (stereo not drawn): 137.9%; for `Cn1cc(CN2CC3(CCN(Cc4ccsc4)C3)C2)cn1`: -4.449%.
As for `CNC(=O)CN(C)Cc1ccc(F)cc1Cl`, the figure is -1.762%; as for `Cc1cc(C)c2c(N(C)CC3CCOC3)ncnc2n1` (stereo not drawn), 14.02%; as for `NC(=O)c1nc2c(s1)CCN(C(=O)Nc1cccc(Cl)c1)CC2`, 103.6%.
In the case of `COCCN1CCN(Cc2c(C)noc2C)Cc2cccnc21.O=C(O)C(F)(F)F.O=C(O)C(F)(F)F`, the “Percent Effect” value is -0.8432%.
`Cc1cc(C)c(CCNC(=O)CN2CCCN(C(N)=O)CC2)c(C)c1`: the “Percent Effect” value is recorded as 7.662%.
The same measure for `CC1(COc2ccccc2)NCCc2[nH]cnc21` (stereo not drawn): 7.349%.
The same measure for `CC(=O)N1CCCC1c1ccc(C(=O)N2CCOCC2)s1` (stereo not drawn): -4.925%.
As for `CCc1c(C)nc2n(c1=O)CC(C(=O)Nc1ncccc1C)CS2` (stereo not drawn), the figure is 124.5%; as for `CCn1cc(CN2CCCC2c2nc(-c3ccccc3)no2)cc1C#N` (stereo not drawn), -29.44%; as for `CC(C)CN1CCN(S(=O)(=O)c2cn(C)cn2)[C@H]2CS(=O)(=O)C[C@H]21`, -0.9827%.
As for `Cc1ccc(-c2noc(CN3CCC(c4ccn[nH]4)CC3)n2)cc1`, the “Percent Effect” value is reported as -38.16%.
As for `COc1c(C)cnc(CNC(=O)c2cc(C)nc3c2c(C)nn3C)c1C`, the figure is -8.384%; as for `C[C@]1(O)CN(Cc2ncc[nH]2)CC[C@@H]1Oc1cccc(F)c1`, 143.6%.
